Compound activity (PubChem)
TEAD-YAP inh – TEAD-YAP interaction inhibition, primary screen, TEAD-YAP interaction inhibitor project, luminescence, HEK-TIYL cells; inhibition, % at 9.12 µM; actives 1.4% (n = 640,000); TEAD-Gal4/YAP UAS-luciferase luminescence; in the data active = inhibition above about 32%;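 also: 0% = median of test compound wells and 100% = reference inhibitor wells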
GPR151 ag – activators of human GPR151, primary screen, cell-based, PathHunter beta-arrestin, luminescence; PathHunter beta-arrestin GPR151 cells; activation, % at 11.2 µM; actives 1% (n = 650,000); in the data active = activation above about 4.9%;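 also: 0% = median of compound wells and 100% = cells with positive control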
FBW7 activator – FBW7 E3 ligase activators, primary screen, biochemical, AlphaScreen, human; F-box/WD repeat-containing protein 7 (Homo sapiens), Q969H0; AlphaScreen FBW7–phospho-cyclin E peptide binding, activator screen; normalized activity (activation), % at 26.1 µM; actives 0.13% (n = 650,000); AID 1259310, 2017; in the data active = normalized activity above about 1.9%;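 also: purified mutant Fbw7 with reduced substrate affinity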
MITF primary – MITF inhibitors, primary screen, biochemical, AlphaScreen, human; Microphthalmia-associated transcription factor (Homo sapiens), O75030; AID 1259374, 2018; AlphaScreen MITF homodimerization, bead proximity signal; inhibition, % at 2.6 µM; actives 0.91% (n = 650,000); in the data active = inhibition above about 50%;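 also: 0% = vehicle wells with protein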
Target sequence (O75030 whole entry, looked up): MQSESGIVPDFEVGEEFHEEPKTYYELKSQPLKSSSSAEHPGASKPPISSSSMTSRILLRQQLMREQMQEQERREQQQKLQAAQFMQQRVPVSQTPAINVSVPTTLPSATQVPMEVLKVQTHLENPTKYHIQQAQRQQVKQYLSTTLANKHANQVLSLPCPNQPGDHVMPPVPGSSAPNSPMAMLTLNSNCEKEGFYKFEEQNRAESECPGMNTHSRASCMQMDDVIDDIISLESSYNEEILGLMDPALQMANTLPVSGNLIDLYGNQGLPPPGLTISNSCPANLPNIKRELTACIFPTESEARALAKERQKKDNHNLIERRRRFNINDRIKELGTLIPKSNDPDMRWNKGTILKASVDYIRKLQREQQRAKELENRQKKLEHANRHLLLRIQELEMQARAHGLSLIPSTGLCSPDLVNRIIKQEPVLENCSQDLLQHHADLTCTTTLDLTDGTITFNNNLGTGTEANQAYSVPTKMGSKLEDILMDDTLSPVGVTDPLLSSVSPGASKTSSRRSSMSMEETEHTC
Active calls of the source: *. An excerpt weighted towards active compounds, which were near 3.5% of everything screened.

SMILES	TEAD-YAP inh	GPR151 ag	FBW7 activator	MITF primary
C/C=C/C(=O)Nc1ccc(-c2ccc(NC(=O)/C=C/C)c(OC)c2)cc1OC	60.5*	-0.5	0.6	8.4
N#CC1=C2SCC(O)(c3ccc(F)cc3)N2C(=O)CC1c1cccc(F)c1 (centres undefined)	53.7*	-0.3	0.0	7.0
Oc1c(C(Nc2ccccn2)c2ccc(Br)cc2)ccc2cccnc12 (centres undefined)	83.6*	1.5	-0.4	14.3
c1ccc(Nc2nc(NC3CC3)c3ncn(-c4ccsc4)c3n2)cc1	49.3*	-1.2	0.1	1.1
COc1cccc(C2=CC(c3cc(OC)ccc3OC)n3ncnc3N2)c1 (centres undefined)	49.6*	-0.1	-0.1	23.8
CCOCCn1cnc2sc(C(=O)Nc3nc4ccccc4s3)c(C)c2c1=O	48.5*	-2.4	-0.1	-5.5
O=C(O)c1c(-c2ccccc2)oc2ccc(O)cc12	-3.1	0.3	-0.5	-2.3
CCCCCOc1ccc(NC(=O)C2OC3OC4(CCCCC4)OC3C3OC4(CCCCC4)OC23)cc1 (centres undefined)	-8.9	-1.6	0.1	-11.8
COCCNC(=O)C(=O)N/N=C/c1ccccc1O	-2.2	-1.3	-1.7	53.3*
CC(=O)c1ccc(NC(=O)c2cc(Br)ccc2Cl)cc1	-30.2	0.4	-0.8	-2.2
CC(=O)c1ccc(C(=O)N2CCOc3ccc(CN4CCN(C(C)=O)CC4)cc3C2)cc1	4.8	-0.4	2.3*	5.5
O=C(CCc1ccccc1)Nc1ccc(S(=O)(=O)N2CCC(c3nc4ccccc4[nH]3)CC2)cc1	32.0*	-0.2	0.0	13.7
COc1ccc(-n2cc(C(=O)Nc3ccc(F)cc3)c3ccccc3c2=O)cc1	5.0	-0.3	-0.1	5.4
Cc1ccc(Cn2c(-c3nonc3N)nc3ccccc32)cc1	-8.6	0.0	-0.1	-3.6
Cc1ccccc1Cc1c(C)nc2nc(SCC(=O)N3CCC(C)CC3)nn2c1C	6.8	0.8	0.0	-1.4
COc1cccc(/C=C2\CN(C)C/C(=C\c3cccc(OC)c3OC)C2=O)c1OC	33.0*	-0.1	-0.2	17.3
CC1CC(C)CN(C(=O)c2cc3c(s2)-c2ccccc2S(=O)(=O)C3)C1 (centres undefined)	-16.8	0.9	1.8	16.2
O=C(O)c1cc(N/N=C/c2cccnc2)ccc1Cl	-23.0	-4.8	0.2	-7.7
N#CC1=C2SCN(Cc3ccccc3)CN2C(=O)CC1c1cccc([N+](=O)[O-])c1 (centres undefined)	0.0	-0.2	-0.1	-7.4
CCC(=O)c1ccc2c(c1)OCCO2	4.5	-0.6	0.4	-4.0
O=C(CN1C(=O)c2cccc([N+](=O)[O-])c2C1=O)OCC(=O)c1ccccc1Cl	2.2	2.0	0.2	15.5
O=S(=O)(NCc1cccs1)c1ccc(Cc2ccc(S(=O)(=O)NCc3cccs3)cc2)cc1	33.6*	1.0	0.1	7.1
Brc1cccc(/C=N/Nc2ncnc3nc[nH]c23)c1	57.2*	-2.3	-0.1	4.3
CC(=O)C1C(=O)CC(C)(C)CC1=O	4.9	0.8	-0.1	2.9
CC1(C)C(C=C(Cl)Cl)C1C(=O)N1CCCC1 (centres undefined)	-0.4	-0.3	0.0	7.5
SMILES	TEAD-YAP inh	GPR151 ag	FBW7 activator	MITF primary
CN(C)CCC(=O)N1c2ccccc2Sc2ccc(Cl)cc21	-12.3	-1.1	0.3	4.8
O=S(=O)(Nc1ccc(Cc2ccncc2)cc1)c1ccc(Cl)cc1	38.0*	1.7	0.2	4.8
C(=N\Nc1nn[nH]n1)/c1ccc(N2CCOCC2)cc1	-5.4	0.1	0.0	57.9*
Cc1csnc1NC(=O)c1c(N)nc2c(c1C(F)(F)F)OC1=C(CCCC1)O2	79.2*	0.0	0.0	-4.9
CC(C)c1cc(CNC(=O)c2cc(COc3cccc4cnccc34)on2)on1	15.4	-0.1	0.2	11.6
Cc1ccccc1CC(C1CCN(C(=O)c2cnccn2)CC1)N(C)C(=O)C1CCC1 (centres undefined)	-1.0	-1.0	0.0	-0.9
O=[N+]([O-])c1ccc(CN2CCC(N3CCN(c4ccccc4F)CC3)CC2)cc1	15.9	-0.7	0.1	-1.6
CCC1Nc2ccc(C)cc2C(Nc2ccc(C)cc2)C1C (centres undefined)	-1.5	2.1	0.0	-6.1
CCCCNC(C)C1COc2ccccc2O1 (centres undefined)	3.3	0.2	0.3	8.8
Cc1[nH]c2ccccc2c1C(=O)CCl	4.6	-1.5	2.3*	17.8
CCOC(=O)CC(=O)CSc1nc2c(cc1C#N)CCCC2	-25.4	-1.3	0.0	10.6
COc1ccc(-c2nc(Nc3ccc(NC(C)=O)cc3)c3ncn(-c4ccsc4)c3n2)cc1	43.2*	0.1	0.2	6.7
N#C/C(=C/Nc1ccc(S(N)(=O)=O)cc1)c1nc(-c2ccc(Br)cc2)cs1	-4.3	-1.9	0.1	19.5
COc1cccc(Cn2c(-c3nonc3N)nc3ccccc32)c1	38.0*	0.4	0.1	9.9
Cc1cccc(NC(=O)Cc2nn(C)c(=O)c3ccccc23)c1	45.5*	0.6	-0.4	7.2
O=C(CNC(=O)c1ccc(Cl)cc1)OCc1ccc(Br)cc1	2.9	0.8	0.2	-5.6
COc1ccc(Cl)cc1NC(=O)Cn1nc2n(C)c3ccccc3n2c(=O)c1=O	3.6	-0.4	0.5	-1.1
Oc1ccc(CCNc2nc(Nc3ccncc3)nc3c2ncn3-c2ccsc2)cc1	56.2*	-1.3	-0.1	-16.0
COc1ccc(-c2nnc(SCC(=O)NCc3cccs3)nc2-c2ccc(OC)c(OC)c2)cc1OC	55.9*	2.9	0.0	2.8
O=c1c2c(-c3ccccc3)csc2ncn1/N=C/c1ccc(O)c(O)c1O	10.9	-1.2	-0.3	61.8*
COc1ccccc1-c1cc2ccccc2oc1=O	-12.6	-0.2	0.1	2.5
CCCCOc1cccc(C(=O)Nc2ccc3c(c2)OCCO3)c1	-20.9	-0.8	0.4	6.5
COc1ccc(CNc2nc3ccc(-c4ccncc4)cc3s2)cc1	-39.6	-0.4	60.2*	30.4
COc1ccc(OC)c(/C=C2\SC(=Nc3ccc(O)cc3)NC2=O)c1	54.4*	1.5	0.0	5.4
COc1cc(Nc2cccc(C(=O)NCCN(C(C)C)C(C)C)n2)cc(OC)c1OC	-1.2	1.5	0.0	13.5
SMILES	TEAD-YAP inh	GPR151 ag	FBW7 activator	MITF primary
CC(=O)Nc1ccc(Nc2nc(-c3ccc(C(=O)NC4CC4)cc3)nc3c2ncn3-c2ccccc2)cc1	48.2*	2.0	0.1	1.3
O=C1/C(=C/c2ccco2)SC(=S)N1NS(=O)(=O)c1ccccc1	8.4	1.7	0.0	59.5*
COc1cc(Br)cc(/C=N/NC(=O)c2ccc(C)nc2)c1O	27.9	0.2	-0.8	64.3*
COc1ccc(OC)c(/C=C/C(=O)OCC(=O)N2CC3(C)CC2CC(C)(C)C3)c1 (centres undefined)	-4.7	-0.5	0.0	-8.6
COc1ccc(-n2ncc3c(Nc4cc(Cl)ccc4OC)ncnc32)cc1	41.5*	0.9	0.0	33.4
COc1ccc(N2C(N)=C(C#N)C(c3ccsc3)C3=C2CCCC3=O)cc1 (centres undefined)	45.2*	0.8	0.4	10.1
CC1(C)Cc2ccccc2C2=C(C(=O)N3CCCCCC3)C(=O)C(=O)N21	8.1	0.8	-0.2	11.7
